# In PubChem BioAssay (NCATS):
# Results filed as inconclusive are left out. A call without a number means that no potency is given here. The source made the active and inactive calls. The call rests on the fitted dose curve; in most records, active means well fitted cell-killing curve with a large enough effect; inconclusive means small, poorly fitted or top-dose-only effect; inactive means no such curve, though single readings can be large or run the other way.
# Experiment: qHTS of pediatric cancer cell lines to identify multiple opportunities for drug repurposing: Primary screen for Rh41 cells (AID 1347108); further: nearly all actives have a fitted effect of over 70% in size
# Details: Rh41 rhabdomyosarcoma viability, CellTiter-Glo luminescence, 48 h; series mostly up to 46 µM
# In short: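 CRCs from 8- or 11-point titrations (lowest final 0.59 nM NPC, 0.78 nM MIPE). Cell viability: CellTiter-Glo after 48 h incubation, 15 min room-temperature development, luminescence imaging.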
# Potency means the concentration at half of the fitted maximal effect.
row,Compound,Potency
1,Cc1ccc(S(=O)(=O)Nc2cc(Cl)ccc2C(=O)Nc2nc(-c3ccccc3)cs2)cc1,18.7 µM (active)
2,CN1c2cc(O)c(N=NC(N)=O)cc2CC1S(=O)(=O)O (centres undefined),inactive
3,O=C(O)Cn1nnc(-c2cc(N3CCC(Oc4cc(F)ccc4Br)CC3)no2)n1,inactive
4,CC(C)c1ccc(Cn2ccc3c4c(N)nc(NC5CC5)nc4ccc32)cc1,3.72 µM (active)
5,C=CC(=O)Nc1cc2c(Nc3ccc(F)c(Cl)c3)ncnc2cc1OCCCN1CCOCC1,18.7 µM (active)
6,COc1ccc2c(c1)CC[C@@H](CN(C)CC(=O)O)[C@H]2c1ccccc1,5.9 µM (active)
7,COc1ccc(CC2SC(=O)NC2=O)cc1C(=O)NCc1ccc(C(F)(F)F)cc1 (centres undefined),inactive
8,Cn1c(CNc2ccc(C(=N)N)cc2)nc2cc(C(=O)N(CCC(=O)O)c3ccccn3)ccc21,inactive
9,Cc1cn2cc(C(=O)N(C)CCO)cc(N[C@@H]3CCOc4cccc(C)c43)c2n1,inactive
10,CN(C)c1nc(Cc2ccc(NC(=O)c3ccc4ccccc4c3)cc2)nc(Cl)c1CC(=O)O,inactive
11,CCCCCCCCCC(=O)N[C@@H](Cc1c[nH]c2ccccc12)C(=O)N[C@H](CC(N)=O)C(=O)N[C@@H](CC(=O)O)C(=O)N[C@@H]1C(=O)NCC(=O)N[C@@H](CCCN)C(=O)N[C@@H](CC(=O)O)C(=O)N[C@H](C)C(=O)N[C@@H](CC(=O)O)C(=O)NCC(=O)N[C@H](CO)C(=O)N[C@@H]([C@@H](C)CC(=O)O)C(=O)N[C@@H](CC(=O)c2ccccc2N)C(=O)O[C@@H]1C,inactive
12,CCCCOc1c(C(=O)c2c(F)cc(C)cc2F)cnc2n[nH]cc12,18.7 µM (active)
13,CCCn1c(=O)c2[nH]c(-c3cnn(Cc4cccc(C(F)(F)F)c4)c3)nc2n(CC)c1=O,inactive
14,OCc1ccc(-c2ccc(-c3ccc(CO)s3)o2)s1,7.43 µM (active)
